A selection: hits, their analogues and other compounds. The true share with any hit is near 4.7%.
D1 PAM: Potentiators of Human D1 Dopamine Receptor: qHTS; potentiation, % at 10 µM; AID 504651, 2011; 360,000 compounds, 0.036% hits; HEK293 TREx D1 cells, calcium flux, dopamine EC20 potentiation; D(1A) dopamine receptor (Homo sapiens), P21728; in the data active means potentiation above about 30%
D1 agonist: Allosteric Agonists of the Human D1 Dopamine Receptor: qHTS | activation, % at 2 µM | HEK293 T-REx D1 cells, calcium flux, agonist mode | D(1A) dopamine receptor (Homo sapiens), P21728 | 360,000 compounds, 1% hits
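Tetracycline-induced HEK293 TREx D1 cells, force-coupled to calcium signalling, were dye-loaded with a no-wash calcium kit. Compound was pin-added after a 10 s baseline. Fluorescence was read kinetically at 1 cycle/s for 180 s, with calcium rises flagged as agonism.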
TRHR PAM: qHTS for Small Molecule Agonists and Allosteric Enhancers of Human TRH Receptor: Primary Screen for Enhancers; Thyrotropin-releasing hormone receptor (Homo sapiens), P34981; TRHR cells, fluo-8 calcium fluorescence, EC20 TRH enhancement; enhancement, % at 2 µM; 360,000 compounds, 0.66% hits; AID 493056, 2011; in the data active means enhancement above about 30%
Target sequence (P34981 whole entry, looked up): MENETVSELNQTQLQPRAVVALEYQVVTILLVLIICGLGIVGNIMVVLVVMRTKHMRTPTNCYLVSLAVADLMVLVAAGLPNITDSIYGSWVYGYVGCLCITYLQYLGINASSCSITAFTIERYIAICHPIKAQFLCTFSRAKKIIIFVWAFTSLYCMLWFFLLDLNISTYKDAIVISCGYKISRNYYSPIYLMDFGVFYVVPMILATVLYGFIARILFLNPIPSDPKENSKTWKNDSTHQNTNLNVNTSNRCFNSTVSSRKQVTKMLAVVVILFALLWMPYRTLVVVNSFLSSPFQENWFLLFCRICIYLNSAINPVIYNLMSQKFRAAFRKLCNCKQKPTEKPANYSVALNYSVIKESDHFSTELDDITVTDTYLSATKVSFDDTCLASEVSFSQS
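Enhancer read-out: after compound pinning and an initial kinetic agonist-mode read, an EC20 of TRH (10 nM final) was injected and fluo-8 calcium signal (Ex 480/Em 530) followed at 1 s/cycle for 100 cycles in TRHR-expressing cells.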
TRHR agonist: qHTS for Small Molecule Agonists and Allosteric Enhancers of Human TRH Receptor: Primary Screen for Agonists; Thyrotropin-releasing hormone receptor (Homo sapiens), P34981; TRHR cells, calcium flux fluo-8, FDSS agonist mode; activation, % at 2 µM; 360,000 compounds, 0.18% hits; AID 493084, 2011
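Read-out: compound-evoked intracellular calcium rise in TRHR cells, fluo-8 dye, kinetic FDSS fluorescence at 1 s/cycle following a 10-cycle baseline. Cells cultured overnight before dye loading (30 min–1.5 h, RT).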
D1 antag: Antagonist of Human D 1 Dopamine Receptor: qHTS. activity change, negative = inhibition, % at 10 µM. HEK293 TREx D1 cells, calcium flux, dopamine EC80; hits give low values. 360,000 compounds, 3.2% hits. AID 504652, 2011. D(1A) dopamine receptor (Homo sapiens), P21728; in the data active means activity change below about -30%
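Antagonism measured as reduced calcium response to an EC80 dopamine addition following 180 s compound pre-read; cells were inducible HEK293 Trex D1 plated overnight at 30 C, read kinetically at 1 cycle/sec.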
Each line names hits and unclear results; the compound was inactive in the other large screens. Unless noted, no stated cut-off is given here; in the data, active means activation above about 30%; inactive means the rest.

Cc1cnc(C(=O)OCC(=O)Nc2ccc(Oc3ccccc3)cc2)cn1	D1 antag -41
O=C(Nc1ccc(Cl)cc1)c1cncs1	D1 antag -47
COc1cccc(NC(=O)Nc2cc(-c3cn4cccnc4n3)ccc2OC)c1	TRHR PAM 34
COCCNC(=O)c1ccc(-n2c(-c3ccccc3)cc3c2CCCCC3)cc1	D1 agonist 39
COc1cc(CNC(C)(C)CO)cc(Br)c1OCc1ccc(Cl)cc1	D1 agonist 34
COc1ccc(-c2[nH]c(-c3ccc(C)cc3)nc2SCC(=O)NCC2CCCO2)cc1 (centres undefined)	none
CCC1=NN2C(=N)/C(=C/c3c(C)nn(-c4ccccc4)c3Cl)C(=O)N=C2S1	none
CCCOc1ccc(C(=O)CCC(=O)OCC(=O)Nc2ccc(Oc3ccccc3)cc2)cc1	none
c1ccc2c(Nc3nc(N4CCOCC4)c4ccccc4n3)cccc2c1	D1 antag -47.7
O=C(CN1C(=O)NC2(CCCC2)C1=O)OCCOc1ccccc1	none
COc1ccc(N2CCN(C(c3cc(OC)ccc3OC)c3nnnn3Cc3ccco3)CC2)cc1 (centres undefined)	TRHR PAM 39
Cc1cccc(CCNC(=O)Cc2ccc(NC3=NC4CS(=O)(=O)CC4S3)cc2)c1 (centres undefined)	none
O=C(O)c1ccc(/C=N/NC(=O)C(O)(c2ccccc2)c2ccccc2)cc1	D1 antag -32
NC(=O)CC(NC(=O)Cc1cccc2ccccc12)c1ccc(NCc2ccc(F)cc2)c([N+](=O)[O-])c1 (centres undefined)	none
Cc1ccc(-c2c(C(=O)N/N=C/c3ccsc3)nnn2-c2nonc2N)cc1	D1 agonist 148
CC(=O)Nc1ccc(S(=O)(=O)NC2CC(=O)N(c3ccc4c(c3)OCCO4)C2)cc1 (centres undefined)	TRHR PAM 40
CCc1ccc(NS(=O)(=O)c2[nH]ncc2C(=O)OC)cc1	D1 antag -38
Cc1nc(C(=O)Nc2ccccc2)sc1C1(C)CC(c2cccc([N+](=O)[O-])c2)=NO1 (centres undefined)	D1 antag -33
CCNc1nc2c(c(=O)n(Cc3ccccc3)c(=O)n2C)n1Cc1ccccc1	TRHR PAM 39
CCOC(=O)c1cc2sccc2n1CC(=O)OC	none
COc1ccc(NC(=O)COc2nsnc2N2CCCCC2)cc1	D1 antag -34
FC(F)(F)c1cccc(-c2nc3nc(Cl)c(Cl)nc3[nH]2)c1	D1 agonist 33, D1 antag -35
Nc1nc(Nc2cc(F)cc(F)c2)nc(NC2CCCC2)n1	none
CC(=O)n1c(-c2ccccc2)c(CO)c2ccccc21	none
COc1ccc(N2CCN(C(=O)c3ccccc3Br)CC2)c([N+](=O)[O-])c1	D1 agonist 37.6, D1 antag -48.6
Cc1ccccc1Nc1nc2ccccc2s1	D1 agonist 37
COc1cc2oc(=O)c(CC(=O)N3CCCCC3)c(C)c2cc1Cl	none
CCc1ccccc1NC(=O)c1nnn(Cc2ccc(Cl)cc2)c1N	D1 agonist 56
Cc1cc(Oc2ccc(=O)n(C)n2)nc(SCC(N)=O)n1	none
O=C(NCc1ccc2c(c1)CCN2C(=O)c1ccccc1)c1cc2ccccc2[nH]1	none
O=C(Nc1ccc2ccccc2c1)c1ccccc1O	D1 antag -34
CC1(C)Cc2cccc(OCC(=O)N3CCN(c4ccccc4F)CC3)c2O1	D1 antag -69
CCCCN1C(=O)CN(C2CCCCCC2)C(=O)C1c1ccc(OCCC)c(OC)c1 (centres undefined)	none
COc1ccc(N2CCN(C(=O)c3cc4c(=O)oc5ccc(C)cc5c4s3)CC2)cc1	none
C/C(=N\NC(=O)c1nnn(-c2nonc2N)c1-c1ccc2c(c1)OCO2)c1ccc(C)cc1	D1 agonist 104
CC(CCc1ccccc1)NC(=O)CSc1n[nH]c(-c2ccccc2)n1 (centres undefined)	none
COc1ccc(C)cc1NC(=O)C(OC(=O)c1ccc([N+](=O)[O-])o1)c1ccccc1 (centres undefined)	D1 antag -48
N#CNC(=Nc1ccccc1)SCc1ccc(C(=O)O)cc1	none
Cc1ccc(NC(=O)CSc2ccccc2)cc1S(=O)(=O)N1CCCCC1	none
CN(C)Cc1cc2ccccc2c2c1COC2	none
c1ccc2c(CNCCN3CCOCC3)cccc2c1	D1 antag -32
CCOc1ccc(CCNC(=O)c2ccc3c(c2)c(C)c(C)n3Cc2ccccc2)cc1OCC	none
CC(C)[C@H]1C(=O)Nc2ccccc2N1C(=O)N[C@@H](Cc1ccccc1)C(=O)N[C@H](Cc1ccccc1)C(=O)O	none
Cn1cnc(S(=O)(=O)N2CCCC(C(=O)NCc3ccccc3Cl)C2)c1 (centres undefined)	none
Nc1ccc2nc(CCc3ccccc3)[nH]c2c1	none
NC(=O)C1CCN(CCC(=O)Nc2ccc(Br)cc2)CC1	TRHR PAM 34.2
O=C(CC1CCCC1)Nc1cccc(Br)c1	D1 antag -38
O=S1(=O)CCN(C(CO)c2ccccc2)CC1 (centres undefined)	none
C=CCOC(=O)/C(=C/c1ccco1)NC(=O)/C=C/c1ccccc1	none
CC(C)CCNC(=O)COC(=O)c1cc(Br)c(Br)s1	none
Cc1cccc(Cn2ccn(Cc3ccc(Cl)cc3)c(=O)c2=O)c1	none
CC(=O)Nc1cc(C(=O)NCc2ccc(F)cc2)ccc1Sc1ccc(C)cc1	D1 antag -39
CNC(=S)N(CCO)Cc1cc2cc3c(cc2[nH]c1=O)OCO3	none
COc1ccc(NC(=O)CN2CCN(C(=O)C3CCCO3)CC2)c(OC)c1 (centres undefined)	D1 agonist 50
COc1ccc(/C=C2\SC(=S)N(c3cccnc3)C2=O)cc1	none
O=C(CSc1nnc(N2CCCC2)n1-c1ccccc1Cl)N1CCN(c2ccccn2)CC1	D1 antag -52.3
Cc1cccn2c(=O)c3cc(C#N)c(=O)n(-c4nnc(SCc5ccc(F)cc5)s4)c3nc12	none

Screening data as filed in PubChem BioAssay.
